# About 390 (7%) of roughly 5,600 compounds showed an effect of 50% or more. The list comes from a sample in which strong results are over-represented; it also holds similar structures and randomly drawn compounds. Non-standard residues stand in square brackets, D forms with d. Residues, ends and D or L forms follow the SMILES beside them. *: point of attachment. dPhe(4-NHCONH2) = NC(=O)Nc1ccc(C[C@@H](N)C(=O)O)cc1; Dihydroorotyl(S) = O=C1C[C@@H](C(=O)*)NC(=O)N1; dPhe(4-Cl) = N[C@H](Cc1ccc(Cl)cc1)C(=O)O; Phe(4-NH2) = Nc1ccc(C[C@H](N)C(=O)O)cc1; d2Nal = N[C@H](Cc1ccc2ccccc2c1)C(=O)O; Lys(iPr) = CC(C)NCCCC[C@H](N)C(=O)O; d3Pal = N[C@H](Cc1cccnc1)C(=O)O
# Biological target: T1, Protein deacetylase HDAC6 (Homo sapiens) (UniProt Q9UBN7)
# T1 sequence (whole entry): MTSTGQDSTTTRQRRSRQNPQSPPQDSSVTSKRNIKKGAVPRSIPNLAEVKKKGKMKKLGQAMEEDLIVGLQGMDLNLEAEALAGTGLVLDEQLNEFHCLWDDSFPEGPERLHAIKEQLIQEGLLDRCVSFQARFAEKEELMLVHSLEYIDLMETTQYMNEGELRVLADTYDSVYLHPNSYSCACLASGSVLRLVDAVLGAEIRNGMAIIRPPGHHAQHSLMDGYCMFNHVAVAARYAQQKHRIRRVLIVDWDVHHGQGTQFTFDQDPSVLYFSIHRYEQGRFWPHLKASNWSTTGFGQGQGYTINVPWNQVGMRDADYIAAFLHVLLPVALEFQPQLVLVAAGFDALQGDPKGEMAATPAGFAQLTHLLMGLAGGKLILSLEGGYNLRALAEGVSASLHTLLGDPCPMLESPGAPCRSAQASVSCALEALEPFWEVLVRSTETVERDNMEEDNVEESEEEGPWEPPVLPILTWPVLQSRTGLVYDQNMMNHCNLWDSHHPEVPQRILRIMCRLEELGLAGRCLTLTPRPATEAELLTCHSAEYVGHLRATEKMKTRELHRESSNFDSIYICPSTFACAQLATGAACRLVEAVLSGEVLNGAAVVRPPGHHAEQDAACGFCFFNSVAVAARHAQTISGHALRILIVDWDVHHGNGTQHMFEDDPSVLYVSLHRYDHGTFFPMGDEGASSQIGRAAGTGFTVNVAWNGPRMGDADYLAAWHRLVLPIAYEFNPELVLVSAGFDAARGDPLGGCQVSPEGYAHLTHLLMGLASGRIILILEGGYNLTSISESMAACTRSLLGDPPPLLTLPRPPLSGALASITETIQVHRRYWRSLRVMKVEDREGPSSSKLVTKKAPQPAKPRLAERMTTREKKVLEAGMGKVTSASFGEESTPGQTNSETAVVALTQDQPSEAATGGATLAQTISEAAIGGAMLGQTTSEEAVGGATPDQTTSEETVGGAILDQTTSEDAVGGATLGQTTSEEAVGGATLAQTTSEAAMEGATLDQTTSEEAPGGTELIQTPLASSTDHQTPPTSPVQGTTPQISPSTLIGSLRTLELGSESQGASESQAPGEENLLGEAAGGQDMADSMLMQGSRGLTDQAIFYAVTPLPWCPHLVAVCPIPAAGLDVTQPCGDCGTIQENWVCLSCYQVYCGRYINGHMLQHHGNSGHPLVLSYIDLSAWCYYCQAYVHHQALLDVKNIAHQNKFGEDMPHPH
# Conditions: at 10 µM
row,SMILES,inhibition [%]
1,NCC(O)(CS(=O)(=O)O)c1ccc(Cl)cc1 (centres undefined),-2.67
2,CCCC1C(=O)N2C(N(C)C)=Nc3ccc(C)cc3N2C1=O (centres undefined),67.9
3,CC(=O)c1c(C)c2cnc(Nc3ccc(N4CCNCC4)cn3)nc2n(C2CCCC2)c1=O,3.93
4,O=C(NCC1CCCCN1)c1cc(OCC(F)(F)F)ccc1OCC(F)(F)F (centres undefined),-2.24
5,O=C(Nc1cccc2c(=O)cc(-c3nnn[nH]3)oc12)c1ccc(OCCCCc2ccccc2)cc1,9.45
6,CCOc1ccccc1OCC1CNCCO1 (centres undefined),-0.93
7,COc1cc2ncnc(Nc3cccc(Br)c3)c2cc1OC,16.9
8,COc1cc2c(cc1NS(=O)(=O)c1ccc(Br)cc1C)n(C)c(=O)n2C,19.4
9,CC1CS(=O)(=O)CCN1/N=C/c1ccc([N+](=O)[O-])o1 (centres undefined),-9.63
10,O=C(Cc1ccc(-c2ccc(OCCN3CCOCC3)cc2)cn1)NCc1ccccc1,9.75
11,C[C@H](NC(=O)Cc1cc(F)cc(F)c1)C(=O)N[C@H](C(=O)OC(C)(C)C)c1ccccc1,17.3
12,COc1ccc2nc3[nH]nc(C)c3c(NCCOCCO)c2c1,0.89
13,O=C(/C=C/c1cccnc1)c1ccncc1,2.24
14,Cc1c(C2CCN(CCc3ccccc3)CC2)noc1-c1ccc(Cl)cc1,5.51
15,Cc1nc(C#Cc2ccnc(Cl)c2)c(C)n1-c1ccc(F)cc1,5.29
16,CC[N+](CC)(CC)CCC(O)(c1ccccc1)C1CCCCC1 (centres undefined),43.5
17,Nc1cc(C(F)(F)F)c(-c2nc(N3CCOCC3)nc(N3CCOCC3)n2)cn1,-6.25
18,O=C1CNC(=O)CN1,16.6
19,Oc1cc(O)c2cc(O)c(-c3cc(O)c(O)c(O)c3)[o+]c2c1,38.4
20,CN(C)CCCN1c2ccccc2CCc2ccc(Cl)cc21,7.48
21,CN1C(CSCC(F)(F)F)Nc2cc(Cl)c(S(N)(=O)=O)cc2S1(=O)=O (centres undefined),11.5
22,COc1ccc(Cl)c(Nc2ncnc3cc(OCC4CCN(C)CC4)c(OC)cc23)c1,6.69
23,CN(C)CCN(Cc1cccs1)c1ccccn1,11.5
24,Cc1ccccc1/N=N/c1ccc(NC(=O)c2ccnn2C)c(C)c1,36.7
25,Nc1ncnc2c1c(COc1cccc(Cl)c1)nn2C1CCOCC1,-8.17

row,SMILES,inhibition [%]
1,C[C@@H]([C@@H](O)c1ccc(O)cc1)N1CCC(O)(c2ccccc2)CC1,14.2
2,CN(C)CCn1cc(S(=O)(=O)c2cccc(F)c2)c2cccnc21,14.3
3,CC(C)NC(=O)COc1cccc(-c2nc(Nc3ccc4[nH]ncc4c3)c3ccccc3n2)c1,4.77
4,CCCCCCCCCCCCCCCCCCCCCCCCCCCCO,3.55
5,O=C(CCCCCN1C(=O)c2cccc3cccc(c23)C1=O)NO,100
6,NC(=O)C1=CN([C@@H]2O[C@H](COP(=O)(O)OP(=O)(O)OC[C@H]3O[C@@H](n4cnc5c(N)ncnc54)[C@H](O)[C@@H]3O)[C@@H](O)[C@H]2O)C=CC1,4.98
7,NC(=O)c1cnc2[nH]ccc2c1N[C@H]1C2CC3CC1C[C@](O)(C3)C2,15.9
8,CNCCCOc1cc(F)c(-c2c(Cl)nc3ncnn3c2N[C@@H](C)C(F)(F)F)c(F)c1,9.44
9,CN1CCN(c2ccc(/C=C(\C#N)c3ccccc3Br)cc2)CC1,-8.48
10,COc1ccc(/C=C\CCCCOc2ccc(C(=O)c3cccc(C(=O)O)c3)cc2CCC(=O)O)cc1,-0.99
11,CN1CC(=O)N=C1NC(=O)Nc1cccc(Cl)c1,89.3
12,c1ccc2c(c1)CCC[C@H]2Nc1nc2ccccc2[nH]1,96.9
13,CCOc1cccc(NC(=O)c2ccc(N3CCCC3)c(C(F)(F)F)c2)c1,69.4
14,O=C1CC2(CCCC2)CC(=O)N1CCCCNCC1COc2ccccc2O1 (centres undefined),18.1
15,c1ccc(COCCCc2c[nH]cn2)cc1,20.5
16,O=C(O)c1cc(O)c2c3nc4ccccc4oc-3cc(=O)c2n1,5.48
17,CCCc1nc2c(C)cc(-c3nc4ccccc4n3C)cc2n1Cc1ccc(-c2ccccc2C(=O)O)cc1,65
18,CC(C)c1ccc2oc3nc(N)c(C(=O)O)cc3c(=O)c2c1,98.2
19,FC(F)(F)c1cc(NC(=S)Nc2ccc(Br)cc2-c2nnn[nH]2)cc(C(F)(F)F)c1,74.5
20,Cn1cc(/C=C2/C(=O)Nc3cccnc32)c2ccccc21,99.5
21,N=C(N)S/C=C\C(=O)O,6.84
22,O=C(CCCCCCC(=O)NO)NO,99.2
23,CCCn1c(=O)c2nc(-c3ccccc3)[nH]c2n(CCC)c1=O,-5.2
24,Cn1c(=O)c2c(ncn2CC(=O)Nc2ccc(-c3ccccc3)nn2)n(C)c1=O,41.8
25,Nc1nc(O)c2c(n1)NCC(CNc1ccc(C(=O)N[C@@H](CCC(=O)O)C(=O)O)cc1)N2 (some centres undefined),-7.59

row,SMILES,inhibition [%]
1,COC(=O)C1=C(C)NC(C)=C(C(=O)O[C@@H]2CCCN(Cc3ccccc3)C2)[C@@H]1c1cccc([N+](=O)[O-])c1,16.7
2,CNC(=N)NC(=O)Nc1c(C)cccc1C,27.8
3,c1ccc(-c2ccc(CNc3nc(-c4ccccn4)nnc3-c3ccccc3)cc2)cc1,58.9
4,CCCC(=O)C1CCN(c2ncnc3c2CN(C(=O)c2ccc(-c4ccccc4)cc2)CC3)CC1,2.41
5,CC1(C)C(/C=C/C=C/C=C/C=C2\N(CCCCS(=O)(=O)O)c3ccc4ccccc4c3C2(C)C)=[N+](CCCCS(=O)(=O)[O-])c2ccc3ccccc3c21,21.1
6,Cc1cc(C)c(/C=C2\C(=O)Nc3ccccc32)[nH]1,88.8
7,CCCCOc1ccc(C(=O)Nc2ccc(F)cc2F)cc1,69.8
8,O=c1c2ccccc2oc2ccccc12,92.3
9,N#CC1(c2ccc(NC(=O)c3cccnc3NCc3ccncc3)cc2)CCCC1,51.4
10,CC/C(=C(/CC)c1ccc(O)cc1)c1ccc(O)cc1,19.4
11,CCCCOC(=O)c1cc2c(cn1)[nH]c1ccccc12,78.3
12,Cc1ccc(/C(=C\CN2CCCC2)c2cccc(/C=C/C(=O)O)n2)cc1,-6.81
13,CN[C@H](C(=O)N[C@H](C(=O)N(C)[C@H](/C=C(\C)C(=O)O)C(C)C)C(C)(C)C)C(C)(C)c1ccccc1,-3.5
14,COc1ccc(Cc2nc(O)c3c(C)nc([C@@H](CCCc4ccccc4)[C@@H](C)O)n3n2)cc1OC,-9.71
15,Cn1cnc2[nH]c(=O)[nH]c(=O)c21,9.47
16,O=C1C(O)=C(O)C(=O)C(O)=C1O,1.19
17,Cc1cnc(NC(=O)Nc2cc(Br)c(C)cc2OC[C@@H]2CNCCO2)cn1,-8.01
18,CC(C)NCC(O)COc1ccc(CC(N)=O)cc1 (centres undefined),4.66
19,O=C(O)CNC(=O)c1nc(Cl)c2ccccc2c1O,-6.14
20,COc1ccc(OC)c(CN(C(C)=O)c2cc(F)ccc2Oc2ccccc2)c1,1.27
21,CC(=O)N[C@H](Cc1ccc2ccccc2c1)C(=O)N[C@H](Cc1ccc(Cl)cc1)C(=O)N[C@H](Cc1cccnc1)C(=O)N[C@@H](CO)C(=O)N[C@@H](Cc1ccc(NC(=O)[C@@H]2CC(=O)NC(=O)N2)cc1)C(=O)N[C@H](Cc1ccc(NC(N)=O)cc1)C(=O)N[C@@H](CC(C)C)C(=O)N[C@@H](CCCCNC(C)C)C(=O)N1CCC[C@H]1C(=O)N[C@H](C)C(N)=O (Ac-[d2Nal][dPhe(4-Cl)][d3Pal]S[Phe(4-NH2)](Dihydroorotyl(S))[dPhe(4-NHCONH2)]L[Lys(iPr)]P[dA]-NH2),33.2
22,CCc1ccc(OCc2ccccc2C(=O)Nc2ccc3nc(C)cc(N)c3c2)cc1,80.4
23,O=C(Nc1cccc(Nc2ncc(Br)c(NCCc3cnc[nH]3)n2)c1)N1CCCC1,41.2
24,CCCC(=O)Nc1ccc(OCC(O)CNC(C)C)c(C(C)=O)c1 (centres undefined),-5.99
25,COc1cc(CN(CCN)C(=O)c2cccs2)ccc1OCc1ccccc1,-2.87

row,SMILES,inhibition [%]
1,CC(C)C(C(=O)Nc1nccs1)c1ccc(Cl)cc1 (centres undefined),10.4
2,Nc1nc(N)c2nc(-c3ccccc3)c(N)nc2n1,19.4
3,Cc1nc(-c2ccc(OCC(C)C)c(C#N)c2)sc1C(=O)O,94.2
4,NC(=O)OC[C@@H]1[C@H](NC(=O)/C(=N\OCC(=O)O)c2csc(N)n2)C(=O)N1S(=O)(=O)O,1.5
5,COc1cc(N2CCC(N3CCN(C)CC3)CC2)ccc1Nc1ncc(Cl)c(Nc2ccccc2S(=O)(=O)C(C)C)n1,17.9
6,N#CN=C(NCCCCCCOc1ccc(Cl)cc1)Nc1ccncc1,-6.3
7,CCS(=O)(=O)c1ccc2oc(-c3ccc4ccccc4c3)nc2c1,97.2
8,FC(F)(F)c1ccccc1-c1cc(C(F)(F)F)c2[nH]c(C3=NOC4(CCCCC4)C3)nc2c1,-8.26
9,C=CCNC(=O)c1cc([N+](=O)[O-])cc2c(=O)[nH]c(Nc3ccc(Cl)c(Cl)c3)nc12,17.8
10,CCN(Cc1ccccc1)C(=O)Cn1c(=O)n(C)c2cnc(-c3ccccc3)nc21,31.2
11,CCc1cccc(CC)c1NC(=O)N1Cc2[nH]nc(NC(=O)c3ccc(N4CCN(C)CC4)cc3)c2C1,7.27
12,Cc1ccc(Nc2ncc3c(n2)N(C)C(=O)N(c2cc(NC(=O)c4cccc(C(F)(F)F)c4)ccc2C)C3)cn1,2.43
13,COc1cc(O)c2c(c1)C(=O)c1cc(C)cc(O)c1C2=O,24.3
14,O=C(CN1CCNCC1)NC1CCCCC1,18.3
15,CC1(C)CC(=O)C(C2C3=C(CC(C)(C)CC3=O)Oc3ccccc32)C(=O)C1 (centres undefined),-3.93
16,Nc1cccc2c(=O)[nH][nH]c(=O)c12,35.2
17,Cc1c(-c2ccc(-c3ccccc3F)cc2)nc2ccc(F)cc2c1C(=O)O,-9.14
18,Cc1csc(NC(=O)CSc2ccc(-c3ccccc3)nn2)n1,31.4
19,N#Cc1cnc2cnc(NCc3cccnc3)cc2c1Nc1ccc(F)c(Cl)c1,-0.05
20,Cn1c(=O)n(-c2ccc(C(C)(C)C#N)cc2)c2c3cc(-c4cnc5ccccc5c4)ccc3ncc21,-9.93
21,C[n+]1ccccc1C=NO,0.38
22,COc1ccc2cc(C(C)C(=O)Oc3ccc(C(N)=S)cc3)ccc2c1 (centres undefined),29
23,NC1=NCC2c3ccccc3Cc3ccccc3N12 (centres undefined),4.93
24,O=S(=O)(N[C@H](CO)C(C(F)(F)F)C(F)(F)F)c1ccc(Cl)s1,9.08

# — ChEMBL document CHEMBL4808148, “HDAC6 screening dataset using tau-based substrate in an enzymatic assay yields selective inhibitors and activators” (2021)
